Screening results from PubChem BioAssay.
ADAM10 inh: inhibits human ADAM10. O14672. recombinant ADAM10, EDANS/DABCYL FRET peptide cleavage, 3 h. inhibition, % at 7 µM. 370,000 compounds, 0.62% hits;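 active = inhibition above a per-campaign cutoff equal to the mean of compounds falling between control-based bounds plus 3 SD, cut at about 20% in these data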
PLC-beta3 inh: blocks human PLC-beta3 enzyme activity; inhibition, % at 12.2 µM; 370,000 compounds, 0.18% hits; Q01970; Purified PLC-beta3, fluorogenic substrate, fluorescence; in the data active = inhibition above about 11%
PLC-gamma1 inh: PLC-gamma1 (human) inhibition, primary screen | purified PLC-gamma1, fluorogenic substrate, fluorescence | inhibition, % at 12.2 µM | 370,000 compounds, 0.84% hits | AID 720700; in the data active = inhibition above about 9.5%
Target sequence (P19174 whole entry, looked up): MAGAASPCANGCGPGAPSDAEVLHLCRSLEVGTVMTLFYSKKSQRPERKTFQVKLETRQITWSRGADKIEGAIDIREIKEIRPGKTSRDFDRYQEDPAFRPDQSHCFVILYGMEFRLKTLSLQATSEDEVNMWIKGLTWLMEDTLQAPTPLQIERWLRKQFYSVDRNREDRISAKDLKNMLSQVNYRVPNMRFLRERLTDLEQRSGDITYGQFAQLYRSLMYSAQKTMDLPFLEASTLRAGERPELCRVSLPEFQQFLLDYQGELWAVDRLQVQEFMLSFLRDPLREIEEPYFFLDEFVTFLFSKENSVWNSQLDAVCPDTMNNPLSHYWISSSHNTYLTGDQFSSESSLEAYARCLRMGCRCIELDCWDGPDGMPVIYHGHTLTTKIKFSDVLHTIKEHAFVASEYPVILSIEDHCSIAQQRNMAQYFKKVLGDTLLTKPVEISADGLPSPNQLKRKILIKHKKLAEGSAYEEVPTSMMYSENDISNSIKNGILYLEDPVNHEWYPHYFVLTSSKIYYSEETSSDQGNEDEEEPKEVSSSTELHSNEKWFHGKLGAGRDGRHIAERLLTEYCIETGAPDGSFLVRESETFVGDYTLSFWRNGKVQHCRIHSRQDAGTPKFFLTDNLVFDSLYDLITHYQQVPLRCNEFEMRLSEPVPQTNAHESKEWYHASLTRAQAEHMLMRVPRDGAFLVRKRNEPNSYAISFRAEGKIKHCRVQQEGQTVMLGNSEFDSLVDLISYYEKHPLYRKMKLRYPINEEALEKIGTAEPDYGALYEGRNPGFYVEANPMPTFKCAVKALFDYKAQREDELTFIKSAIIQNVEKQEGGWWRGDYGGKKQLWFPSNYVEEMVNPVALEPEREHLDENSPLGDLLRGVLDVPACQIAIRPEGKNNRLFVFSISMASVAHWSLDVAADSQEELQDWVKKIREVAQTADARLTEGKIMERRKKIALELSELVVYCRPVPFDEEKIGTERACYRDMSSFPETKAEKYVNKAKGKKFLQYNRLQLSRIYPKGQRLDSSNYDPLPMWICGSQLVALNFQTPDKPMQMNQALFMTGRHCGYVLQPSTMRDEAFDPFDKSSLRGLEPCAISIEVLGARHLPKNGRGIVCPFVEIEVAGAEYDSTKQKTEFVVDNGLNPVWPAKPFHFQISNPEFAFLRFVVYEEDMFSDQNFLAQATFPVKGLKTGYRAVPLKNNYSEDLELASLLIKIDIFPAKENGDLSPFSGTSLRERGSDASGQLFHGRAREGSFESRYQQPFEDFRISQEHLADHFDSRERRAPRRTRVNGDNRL
ADAM17 inh: inhibitors of human ADAM17. recombinant ADAM17, EDANS/DABCYL FRET peptide cleavage. 370,000 compounds, 0.83% hits. AID 720648. P78536. inhibition, % at 6.95 µM;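 active = inhibition above the mean of compounds lying between control limits plus 3 SD, set per campaign, cut at about 8.5% in these data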
HGIII-sPLA2 inh: Blocks human group III sPLA2 activity. QFRET BODIPY PC-A2 liposome hydrolysis, fluorescence. inhibition, % at 12.2 µM. 370,000 compounds, 0.56% hits;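 active = inhibition above mean plus 3 SD of compounds lying within the high and low control bounds, cut at about 19% in these data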
KLK7 zymogen act: proKLK7 (human) activation, primary screen; P49862; purified proKLK7, EDANS-DABCYL substrate fluorescence; 100% is mature enzyme control, 0% vehicle; activation, % at 7 µM; 370,000 compounds, 0.9% hits; AID 652039;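 active = activation above the mean of all tested compounds plus 3 SD, computed per campaign excluding outliers beyond control limits, cut at about 13% in these data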
ADAM10 ctr: inhibits human ADAM10 in ADAM17 exosite counter-screen; shares compounds with ADAM17 inh; recombinant ADAM10, EDANS/DABCYL FRET peptide cleavage, 3 h; inhibition, % at 6.95 µM; 2,900 compounds, 47% hits;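 active = mean inhibition over the triplicate runs exceeds the activity threshold set in the earlier primary screen, cut at about 20% in these data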
ADAM17 confirm: human ADAM17 inhibition, confirmation. 2,900 compounds, 65% hits. AID 743257. inhibition, % at 6.95 µM. recombinant ADAM17, EDANS/DABCYL QFRET peptide cleavage. shares compounds with ADAM17 inh;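 active = mean inhibition across replicates above the hit cutoff set in the primary screen, cut at about 8.5% in these data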
Hits are given with their value. Only some compounds are listed: those with a hit (about 3.4% of all), similar ones and a draw of the others.

`O=C(CN1C(=O)S/C(=C\c2ccc(F)cc2)C1=O)Nc1cccc(S(=O)(=O)NCc2ccco2)c1` gave ADAM10 inh inactive, PLC-beta3 inh inactive, PLC-gamma1 inh inactive, ADAM17 inh 9.2, HGIII-sPLA2 inh inactive, KLK7 zymogen act inactive, ADAM10 ctr 21 and ADAM17 confirm 12.
`CC(NC(=O)COC(=O)C1(C)CC1(Cl)Cl)c1ccccc1` (configuration not stated) gave ADAM10 inh inactive, PLC-beta3 inh inactive, PLC-gamma1 inh inactive, ADAM17 inh 8.8, HGIII-sPLA2 inh inactive, KLK7 zymogen act inactive, ADAM10 ctr 30 and ADAM17 confirm 9.5.
For Cc1cccc(NC(=O)C2(c3ccc([N+](=O)[O-])cc3)CCCC2)c1 the results were ADAM10 inh inactive, PLC-beta3 inh inactive, PLC-gamma1 inh inactive, ADAM17 inh 9.3, HGIII-sPLA2 inh inactive, KLK7 zymogen act inactive, ADAM10 ctr inactive and ADAM17 confirm inactive.
Screening CCCN(C(=O)CCc1cn(CCC)c2ccccc12)c1ccc(Oc2cccnc2)cc1 returned ADAM10 inh inactive, PLC-beta3 inh inactive, PLC-gamma1 inh inactive, ADAM17 inh inactive, HGIII-sPLA2 inh inactive and KLK7 zymogen act inactive.
`S=C(NCc1ccco1)Nc1ccc(Cl)c(Cl)c1` gave ADAM10 inh inactive, PLC-beta3 inh inactive, PLC-gamma1 inh inactive, ADAM17 inh 10.0, HGIII-sPLA2 inh inactive, KLK7 zymogen act inactive, ADAM10 ctr inactive and ADAM17 confirm inactive.
For CCOc1ccc(-n2nnnc2SCC(=O)Nc2ccc(NC(C)=O)cc2)cc1 the results were ADAM10 inh inactive, PLC-beta3 inh inactive, PLC-gamma1 inh inactive, ADAM17 inh inactive, HGIII-sPLA2 inh inactive and KLK7 zymogen act inactive.
Screening O=C(CSc1nnc(-c2cccnc2)n1-c1ccc(Cl)cc1)Nc1cccc2ccccc12 returned ADAM10 inh inactive, PLC-beta3 inh inactive, PLC-gamma1 inh inactive, ADAM17 inh inactive, HGIII-sPLA2 inh inactive and KLK7 zymogen act inactive.
CC(C)c1cccc(-c2csc(C(O)c3ccc(F)c(F)c3)n2)c1 (configuration not stated) was read as ADAM10 inh inactive, PLC-beta3 inh inactive, PLC-gamma1 inh inactive, ADAM17 inh 11, HGIII-sPLA2 inh inactive, KLK7 zymogen act inactive, ADAM10 ctr 24 and ADAM17 confirm 15.
O=C(C(=O)N(Cc1ccccc1)Cc1ccccc1)c1c(-c2ccccc2)[nH]c2ccccc12 was read as ADAM10 inh 22, PLC-beta3 inh inactive, PLC-gamma1 inh inactive, ADAM17 inh 11, HGIII-sPLA2 inh inactive, KLK7 zymogen act inactive, ADAM10 ctr 42 and ADAM17 confirm 22.
`COc1ccc(C(=O)CC(=O)c2ccc(OC)cc2)cc1` gave ADAM10 inh inactive, PLC-beta3 inh inactive, PLC-gamma1 inh inactive, ADAM17 inh inactive, HGIII-sPLA2 inh inactive and KLK7 zymogen act inactive.
Screening O=C(NN1CCOCC1)c1cccc(Br)c1 returned ADAM10 inh inactive, PLC-beta3 inh inactive, PLC-gamma1 inh inactive, ADAM17 inh inactive, HGIII-sPLA2 inh inactive and KLK7 zymogen act inactive.
CCOc1ccc(C(C)=O)cc1CSC(=N)N was read as ADAM10 inh inactive, PLC-beta3 inh inactive, PLC-gamma1 inh inactive, ADAM17 inh inactive, HGIII-sPLA2 inh inactive and KLK7 zymogen act inactive.
Screening Cc1cc(Cn2nnc(-c3ccc(Br)cc3)n2)cc(C)c1O returned ADAM10 inh inactive, PLC-beta3 inh inactive, PLC-gamma1 inh inactive, ADAM17 inh 11, HGIII-sPLA2 inh inactive, KLK7 zymogen act inactive, ADAM10 ctr inactive and ADAM17 confirm inactive.
Screening CCC/C=C/c1ccc(CN2C(C(C)C)C(=O)N(Cc3cn(CCC4OCCO4)nn3)CCS2(=O)=O)cc1 (configuration not stated) returned ADAM10 inh inactive, PLC-beta3 inh inactive, PLC-gamma1 inh inactive, ADAM17 inh 11.2, HGIII-sPLA2 inh inactive, KLK7 zymogen act inactive, ADAM10 ctr 30.0 and ADAM17 confirm 16.9.
